Assay results: publication PMC11006913
Residue numbers refer to the chain shown, from its start.

Key:
Assay in all cases: PBM; 200 nM protein, PBS
Conditions in all cases: dsDNA, one strand shown
HOXB9 [1] = target: HOXB9 (Homo sapiens, UniProt P17482 171-250, T197M)
HOXA4 [2] = target: HOXA4 (Homo sapiens, UniProt Q00056 201-287, W262R)
HOXC9 [3] = target: HOXC9 (Homo sapiens, UniProt P31274 178-260, K195R)
VENTX = target: T1, VENTX (Homo sapiens, UniProt O95231 78-163)
T1 sequence: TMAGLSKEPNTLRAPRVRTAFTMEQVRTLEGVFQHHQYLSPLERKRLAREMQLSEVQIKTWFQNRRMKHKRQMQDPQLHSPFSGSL

HOXA7 [4] = target: HOXA7 (Homo sapiens, UniProt P31268 116-202)
Sequence of HOXA7 (Homo sapiens, UniProt P31268 116-202) (P31268 116-202): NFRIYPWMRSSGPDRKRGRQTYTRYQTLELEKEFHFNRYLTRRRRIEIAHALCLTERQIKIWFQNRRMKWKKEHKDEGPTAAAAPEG

HOXC10 [5] = target: HOXC10 (Homo sapiens, UniProt Q9NYD6 254-340)
Sequence of HOXC10 (Homo sapiens, UniProt Q9NYD6 254-340) (Q9NYD6 254-340): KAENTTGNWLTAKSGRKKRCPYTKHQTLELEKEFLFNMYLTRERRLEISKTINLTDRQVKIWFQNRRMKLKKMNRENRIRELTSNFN

PAX4 [6] = target: T2, PAX4 (Homo sapiens, UniProt O43316 9-242)
T2 sequence: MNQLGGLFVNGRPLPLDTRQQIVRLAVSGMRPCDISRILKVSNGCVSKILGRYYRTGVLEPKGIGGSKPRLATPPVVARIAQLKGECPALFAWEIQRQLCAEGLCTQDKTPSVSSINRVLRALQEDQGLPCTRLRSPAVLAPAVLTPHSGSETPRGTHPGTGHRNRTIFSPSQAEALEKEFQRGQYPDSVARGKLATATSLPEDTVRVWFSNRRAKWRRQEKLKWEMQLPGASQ

HOXB9 [7] = target: HOXB9 (Homo sapiens, UniProt P17482 171-250)
Sequence of HOXB9 (Homo sapiens, UniProt P17482 171-250) (P17482 171-250): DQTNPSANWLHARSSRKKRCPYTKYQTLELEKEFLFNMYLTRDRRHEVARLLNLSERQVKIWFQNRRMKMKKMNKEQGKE

HOXC9 [8] = target: HOXC9 (Homo sapiens, UniProt P31274 178-260)
Sequence of HOXC9 (Homo sapiens, UniProt P31274 178-260) (P31274 178-260): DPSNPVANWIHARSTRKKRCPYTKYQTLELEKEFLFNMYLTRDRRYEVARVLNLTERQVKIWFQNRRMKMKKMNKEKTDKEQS

HOXC9 [9] = target: HOXC9 (Homo sapiens, UniProt P31274 178-260, R193K)
Sequence of HOXC9 (Homo sapiens, UniProt P31274 178-260, R193K) (P31274 178-260 R193K): as the sequence (P31274 178-260) above, with R16K counted along it

HOXA4 [10] = target: HOXA4 (Homo sapiens, UniProt Q00056 201-287)
Sequence of HOXA4 (Homo sapiens, UniProt Q00056 201-287) (Q00056 201-287): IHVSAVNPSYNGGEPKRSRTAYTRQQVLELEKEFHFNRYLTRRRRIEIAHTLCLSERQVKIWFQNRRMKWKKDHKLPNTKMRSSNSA

HOXC10 [11] = target: HOXC10 (Homo sapiens, UniProt Q9NYD6 254-340, K271E)
Sequence of HOXC10 (Homo sapiens, UniProt Q9NYD6 254-340, K271E) (Q9NYD6 254-340 K271E): as the sequence (Q9NYD6 254-340) above, with K18E counted along it

VAX1 = VAX1 (Homo sapiens, UniProt Q5SQQ9 86-172)
Sequence of VAX1 (Q5SQQ9 86-172): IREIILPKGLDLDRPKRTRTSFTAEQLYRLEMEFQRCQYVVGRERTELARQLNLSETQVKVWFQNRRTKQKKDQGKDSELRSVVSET

HOXB9 [12] = target: HOXB9 (Homo sapiens, UniProt P17482 171-250, R186Q)
Sequence of HOXB9 (Homo sapiens, UniProt P17482 171-250, R186Q) (P17482 171-250 R186Q): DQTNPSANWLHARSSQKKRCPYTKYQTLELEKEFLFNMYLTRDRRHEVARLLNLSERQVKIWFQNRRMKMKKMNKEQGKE

HOXC9 [13] = target: HOXC9 (Homo sapiens, UniProt P31274 178-260, R222W)
Sequence of HOXC9 (Homo sapiens, UniProt P31274 178-260, R222W) (P31274 178-260 R222W): as the sequence (P31274 178-260) above, with R45W counted along it

PAX4 [14] = target: T3, PAX4 (Homo sapiens, UniProt O43316 9-242, R227W)
T3 sequence: T2 sequence with R219W

HOXA2 [15] = target: HOXA2 (Homo sapiens, UniProt O43364 129-215, Y150S)
Sequence of HOXA2 (Homo sapiens, UniProt O43364 129-215, Y150S) (O43364 129-215 Y150S): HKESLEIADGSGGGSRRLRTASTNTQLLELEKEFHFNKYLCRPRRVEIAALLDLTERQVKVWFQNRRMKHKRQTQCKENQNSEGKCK

HOXA7 [16] = target: HOXA7 (Homo sapiens, UniProt P31268 116-202, W177C)
Sequence of HOXA7 (Homo sapiens, UniProt P31268 116-202, W177C) (P31268 116-202 W177C): as the sequence (P31268 116-202) above, with W62C counted along it

HOXA2 [17] = target: HOXA2 (Homo sapiens, UniProt O43364 129-215)
Sequence of HOXA2 (Homo sapiens, UniProt O43364 129-215) (O43364 129-215): as the sequence (O43364 129-215 Y150S) above, with S22Y counted along it

HOXB6 = HOXB6 (Homo sapiens, UniProt P17509 132-218)
Sequence of HOXB6 (P17509 132-218): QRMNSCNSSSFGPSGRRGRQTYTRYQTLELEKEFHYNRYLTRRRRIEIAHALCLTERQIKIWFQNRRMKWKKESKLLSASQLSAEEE

Sequence of HOXB9 (Homo sapiens, UniProt P17482 171-250, T197M) (P17482 171-250 T197M): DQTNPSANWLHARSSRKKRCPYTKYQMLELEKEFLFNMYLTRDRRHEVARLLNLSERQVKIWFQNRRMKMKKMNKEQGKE
Sequence of HOXC9 (Homo sapiens, UniProt P31274 178-260, K195R) (P31274 178-260 K195R): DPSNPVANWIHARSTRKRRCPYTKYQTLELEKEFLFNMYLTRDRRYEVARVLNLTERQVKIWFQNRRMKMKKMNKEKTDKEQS
Sequence of HOXA4 (Homo sapiens, UniProt Q00056 201-287, W262R) (Q00056 201-287 W262R): as the sequence (Q00056 201-287) above, with W62R counted along it

| Sequence | binding signal (HOXB9 [1]) | binding signal (HOXA4 [2]) | binding signal (HOXC9 [3]) | binding signal (VENTX) | binding signal (HOXA7 [4]) | binding signal (HOXC10 [5]) | binding signal (PAX4 [6]) | binding signal (HOXB9 [7]) | binding signal (HOXC9 [8]) | binding signal (HOXC9 [9]) | binding signal (HOXA4 [10]) | binding signal (HOXC10 [11]) | binding signal (VAX1) | binding signal (HOXB9 [12]) | binding signal (HOXC9 [13]) | binding signal (PAX4 [14]) | binding signal (HOXA2 [15]) | binding signal (HOXA7 [16]) | binding signal (HOXA2 [17]) | binding signal (HOXB6) |
| --- | --- | --- | --- | --- | --- | --- | --- | --- | --- | --- | --- | --- | --- | --- | --- | --- | --- | --- | --- | --- |
| ATTAATGA | 10.4 upbm affinity estimate (log intensity, higher = more binding, comparable within an allelic series) | 10.8 upbm affinity estimate (log intensity, higher = more binding, comparable within an allelic series) | 13 upbm affinity estimate (log intensity, higher = more binding, comparable within an allelic series) | 12.8 upbm affinity estimate (log intensity, higher = more binding, comparable within an allelic series) | 12 upbm affinity estimate (log intensity, higher = more binding, comparable within an allelic series) | 12.5 upbm affinity estimate (log intensity, higher = more binding, comparable within an allelic series) | 12.3 upbm affinity estimate (log intensity, higher = more binding, comparable within an allelic series) | 12.2 upbm affinity estimate (log intensity, higher = more binding, comparable within an allelic series) | 13 upbm affinity estimate (log intensity, higher = more binding, comparable within an allelic series) | 12.9 upbm affinity estimate (log intensity, higher = more binding, comparable within an allelic series) | 14.2 upbm affinity estimate (log intensity, higher = more binding, comparable within an allelic series) | 12.3 upbm affinity estimate (log intensity, higher = more binding, comparable within an allelic series) | 13.4 upbm affinity estimate (log intensity, higher = more binding, comparable within an allelic series) | 11.9 upbm affinity estimate (log intensity, higher = more binding, comparable within an allelic series) | 11.2 upbm affinity estimate (log intensity, higher = more binding, comparable within an allelic series) | 11 upbm affinity estimate (log intensity, higher = more binding, comparable within an allelic series) | 11 upbm affinity estimate (log intensity, higher = more binding, comparable within an allelic series) | 8.94 upbm affinity estimate (log intensity, higher = more binding, comparable within an allelic series) | 12.9 upbm affinity estimate (log intensity, higher = more binding, comparable within an allelic series) | 12.3 upbm affinity estimate (log intensity, higher = more binding, comparable within an allelic series) |
| TAATTACA | 10.3 upbm affinity estimate (log intensity, higher = more binding, comparable within an allelic series) | 10.8 upbm affinity estimate (log intensity, higher = more binding, comparable within an allelic series) | 12.9 upbm affinity estimate (log intensity, higher = more binding, comparable within an allelic series) | 12.7 upbm affinity estimate (log intensity, higher = more binding, comparable within an allelic series) | 12.1 upbm affinity estimate (log intensity, higher = more binding, comparable within an allelic series) | 12.3 upbm affinity estimate (log intensity, higher = more binding, comparable within an allelic series) | 12.4 upbm affinity estimate (log intensity, higher = more binding, comparable within an allelic series) | 12.1 upbm affinity estimate (log intensity, higher = more binding, comparable within an allelic series) | 12.8 upbm affinity estimate (log intensity, higher = more binding, comparable within an allelic series) | 12.9 upbm affinity estimate (log intensity, higher = more binding, comparable within an allelic series) | 14.2 upbm affinity estimate (log intensity, higher = more binding, comparable within an allelic series) | 12.3 upbm affinity estimate (log intensity, higher = more binding, comparable within an allelic series) | 13.6 upbm affinity estimate (log intensity, higher = more binding, comparable within an allelic series) | 11.8 upbm affinity estimate (log intensity, higher = more binding, comparable within an allelic series) | 11 upbm affinity estimate (log intensity, higher = more binding, comparable within an allelic series) | 11.2 upbm affinity estimate (log intensity, higher = more binding, comparable within an allelic series) | 11 upbm affinity estimate (log intensity, higher = more binding, comparable within an allelic series) | 8.98 upbm affinity estimate (log intensity, higher = more binding, comparable within an allelic series) | 13.3 upbm affinity estimate (log intensity, higher = more binding, comparable within an allelic series) | 12.5 upbm affinity estimate (log intensity, higher = more binding, comparable within an allelic series) |
| TTAATTAA | 10.4 upbm affinity estimate (log intensity, higher = more binding, comparable within an allelic series) | 11 upbm affinity estimate (log intensity, higher = more binding, comparable within an allelic series) | 12.9 upbm affinity estimate (log intensity, higher = more binding, comparable within an allelic series) | 12.8 upbm affinity estimate (log intensity, higher = more binding, comparable within an allelic series) | 12.2 upbm affinity estimate (log intensity, higher = more binding, comparable within an allelic series) | 12.4 upbm affinity estimate (log intensity, higher = more binding, comparable within an allelic series) | 12.6 upbm affinity estimate (log intensity, higher = more binding, comparable within an allelic series) | 12.3 upbm affinity estimate (log intensity, higher = more binding, comparable within an allelic series) | 12.8 upbm affinity estimate (log intensity, higher = more binding, comparable within an allelic series) | 12.7 upbm affinity estimate (log intensity, higher = more binding, comparable within an allelic series) | 14.3 upbm affinity estimate (log intensity, higher = more binding, comparable within an allelic series) | 12.3 upbm affinity estimate (log intensity, higher = more binding, comparable within an allelic series) | 13.6 upbm affinity estimate (log intensity, higher = more binding, comparable within an allelic series) | 12 upbm affinity estimate (log intensity, higher = more binding, comparable within an allelic series) | 11.5 upbm affinity estimate (log intensity, higher = more binding, comparable within an allelic series) | 11.4 upbm affinity estimate (log intensity, higher = more binding, comparable within an allelic series) | 10.8 upbm affinity estimate (log intensity, higher = more binding, comparable within an allelic series) | 8.85 upbm affinity estimate (log intensity, higher = more binding, comparable within an allelic series) | 13.1 upbm affinity estimate (log intensity, higher = more binding, comparable within an allelic series) | 12.5 upbm affinity estimate (log intensity, higher = more binding, comparable within an allelic series) |
| AATTAATG | 10.2 upbm affinity estimate (log intensity, higher = more binding, comparable within an allelic series) | 10.6 upbm affinity estimate (log intensity, higher = more binding, comparable within an allelic series) | 12.8 upbm affinity estimate (log intensity, higher = more binding, comparable within an allelic series) | 12.5 upbm affinity estimate (log intensity, higher = more binding, comparable within an allelic series) | 11.9 upbm affinity estimate (log intensity, higher = more binding, comparable within an allelic series) | 12.2 upbm affinity estimate (log intensity, higher = more binding, comparable within an allelic series) | 12.5 upbm affinity estimate (log intensity, higher = more binding, comparable within an allelic series) | 12.1 upbm affinity estimate (log intensity, higher = more binding, comparable within an allelic series) | 12.8 upbm affinity estimate (log intensity, higher = more binding, comparable within an allelic series) | 12.8 upbm affinity estimate (log intensity, higher = more binding, comparable within an allelic series) | 14.1 upbm affinity estimate (log intensity, higher = more binding, comparable within an allelic series) | 12 upbm affinity estimate (log intensity, higher = more binding, comparable within an allelic series) | 13.1 upbm affinity estimate (log intensity, higher = more binding, comparable within an allelic series) | 11.8 upbm affinity estimate (log intensity, higher = more binding, comparable within an allelic series) | 11 upbm affinity estimate (log intensity, higher = more binding, comparable within an allelic series) | 11.1 upbm affinity estimate (log intensity, higher = more binding, comparable within an allelic series) | 11 upbm affinity estimate (log intensity, higher = more binding, comparable within an allelic series) | 8.87 upbm affinity estimate (log intensity, higher = more binding, comparable within an allelic series) | 12.5 upbm affinity estimate (log intensity, higher = more binding, comparable within an allelic series) | 12.2 upbm affinity estimate (log intensity, higher = more binding, comparable within an allelic series) |
| ATTAATTA | 10.6 upbm affinity estimate (log intensity, higher = more binding, comparable within an allelic series) | 11.1 upbm affinity estimate (log intensity, higher = more binding, comparable within an allelic series) | 13.3 upbm affinity estimate (log intensity, higher = more binding, comparable within an allelic series) | 13.2 upbm affinity estimate (log intensity, higher = more binding, comparable within an allelic series) | 12.6 upbm affinity estimate (log intensity, higher = more binding, comparable within an allelic series) | 12.6 upbm affinity estimate (log intensity, higher = more binding, comparable within an allelic series) | 12.8 upbm affinity estimate (log intensity, higher = more binding, comparable within an allelic series) | 12.6 upbm affinity estimate (log intensity, higher = more binding, comparable within an allelic series) | 13.2 upbm affinity estimate (log intensity, higher = more binding, comparable within an allelic series) | 13.2 upbm affinity estimate (log intensity, higher = more binding, comparable within an allelic series) | 14.4 upbm affinity estimate (log intensity, higher = more binding, comparable within an allelic series) | 12.7 upbm affinity estimate (log intensity, higher = more binding, comparable within an allelic series) | 13.8 upbm affinity estimate (log intensity, higher = more binding, comparable within an allelic series) | 12.3 upbm affinity estimate (log intensity, higher = more binding, comparable within an allelic series) | 11.5 upbm affinity estimate (log intensity, higher = more binding, comparable within an allelic series) | 11.4 upbm affinity estimate (log intensity, higher = more binding, comparable within an allelic series) | 11.1 upbm affinity estimate (log intensity, higher = more binding, comparable within an allelic series) | 9.01 upbm affinity estimate (log intensity, higher = more binding, comparable within an allelic series) | 13.3 upbm affinity estimate (log intensity, higher = more binding, comparable within an allelic series) | 12.8 upbm affinity estimate (log intensity, higher = more binding, comparable within an allelic series) |
| CTTAATTA | 10.2 upbm affinity estimate (log intensity, higher = more binding, comparable within an allelic series) | 11 upbm affinity estimate (log intensity, higher = more binding, comparable within an allelic series) | 12.7 upbm affinity estimate (log intensity, higher = more binding, comparable within an allelic series) | 12.9 upbm affinity estimate (log intensity, higher = more binding, comparable within an allelic series) | 12.1 upbm affinity estimate (log intensity, higher = more binding, comparable within an allelic series) | 12.2 upbm affinity estimate (log intensity, higher = more binding, comparable within an allelic series) | 12.7 upbm affinity estimate (log intensity, higher = more binding, comparable within an allelic series) | 11.8 upbm affinity estimate (log intensity, higher = more binding, comparable within an allelic series) | 12.6 upbm affinity estimate (log intensity, higher = more binding, comparable within an allelic series) | 12.6 upbm affinity estimate (log intensity, higher = more binding, comparable within an allelic series) | 14.3 upbm affinity estimate (log intensity, higher = more binding, comparable within an allelic series) | 12.2 upbm affinity estimate (log intensity, higher = more binding, comparable within an allelic series) | 13.8 upbm affinity estimate (log intensity, higher = more binding, comparable within an allelic series) | 11.5 upbm affinity estimate (log intensity, higher = more binding, comparable within an allelic series) | 11.1 upbm affinity estimate (log intensity, higher = more binding, comparable within an allelic series) | 11.3 upbm affinity estimate (log intensity, higher = more binding, comparable within an allelic series) | 11 upbm affinity estimate (log intensity, higher = more binding, comparable within an allelic series) | 8.96 upbm affinity estimate (log intensity, higher = more binding, comparable within an allelic series) | 13.1 upbm affinity estimate (log intensity, higher = more binding, comparable within an allelic series) | 12.5 upbm affinity estimate (log intensity, higher = more binding, comparable within an allelic series) |
